In the library only some 2.2% were active in any assay of this set; here they are far more common.
aSyn rescue: alpha-synuclein toxicity inhibition in yeast | actives 0.14% (n = 370,000) | Potency, µM (highest dose often 46.1 µM), usual class: activators | Yeast expressing alpha-synuclein, growth rescue, BacTiter-Glo, 24 h; further: nearly all actives have a fitted effect of over 65% in size
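Screening used galactose-induced yeast with toxic alpha-synuclein levels, exposed to compound for 24 hr at 30 deg C. Cell growth, read with BacTiter-Glo luminescence, gave the measured signal.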
FUS yeast rescue: rescues growth of FUS-expressing yeast; Potency, µM (series often up to 76.6 µM), actives largely listed as activators; S. cerevisiae FUS-expressing, growth rescue, OD600, 24 h; actives 0.24% (n = 390,000); AID 1347120; further: nearly all actives have a fitted effect of over 55% in size
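Yeast expressing FUS under galactose induction, OD 0.005 in 2% galactose medium; compounds in a dilution series, 24 h at 30C. Growth rescue by absorbance at 600 nm; CP55940 positive control, DMSO negative.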
Mito fusion act: inhibitors of mitochondrial division or activators of mitochondrial fusion. S. cerevisiae fusion-defective mutant growth rescue, CellTiterGlo 48 h. Potency, µM (titrated, usually from 46.1 µM), actives largely listed as activators. actives 0.23% (n = 320,000); further: nearly all actives have a fitted effect of over 45% in size
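Temperature-sensitive fusion-defective S. cerevisiae (e.g. fzo1-1, mgm1-5) were grown with compound in YPEG medium (3% ethanol, 3% glycerol) for 48 hours at 37C. Growth rescue was measured as viability by CellTiterGlo luminescence after 10 minutes at ambient.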
TDP-43 yeast inh: TDP-43 toxicity inhibition in yeast. TDP-43 expressing yeast growth rescue, BacTiter-Glo, 24 h. Potency, µM (highest dose often 46.1 µM), usual class: activators. actives 1.8% (n = 410,000); further: nearly all actives have a fitted effect of over 50% in size
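Readout is BacTiter-Glo luminescence of cell growth, so inhibitors register as activators. TDP-43-expressing yeast at OD600=0.02 in galactose medium, after raffinose pregrowth to mid-log, were incubated with compound for 24 hr at 30 deg C.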
Abeta yeast res: A-beta toxicity reversal in yeast. yeast expressing A-beta42, growth rescue, OD600, 48 h; response scale: 0% DMSO, 100% iron-clioquinol control. Potency, µM (doses to about 46.1 µM), actives largely listed as activators. actives 0.063% (n = 410,000); further: nearly all actives have a fitted effect of over 55% in size
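Yeast A-beta toxicity model in growth medium with pinned compounds, 48 h at 30 C; growth read as absorbance at 600 nm. Normalized to FeCl3/clioquinol equimolar mix (positive) and DMSO (negative).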
Large screens that a line does not name were inactive; ! = a repeat was not active. The call rests on the fitted dose curve; in most records, active means well fitted curve in the direction sought with a large enough effect; inconclusive means small, poorly fitted or top-dose-only effect, or another doubt; inactive means no such curve, though single readings can be large; an effect the other way counts as inactive or inconclusive.

COC[C@H]1CCCN1c1ccc2c(c1)O[C@H]1CCN(C1)S2(=O)=O	none (no result: aSyn rescue, Mito fusion act, TDP-43 yeast inh, Abeta yeast res)
O=C(O)c1cccnc1Nc1cccc(C(F)(F)F)c1	Mito fusion act 18µM!
Nc1[nH]c(C(=O)c2ccccc2)c(-c2ccc(Cl)cc2Cl)c1C(=O)NCCC1=CCCCC1	none (no result: aSyn rescue, Mito fusion act, TDP-43 yeast inh, Abeta yeast res)
Cc1nc(-c2ccccc2)cc(-c2ccccc2)n1	none (no result: Mito fusion act)
S=c1nc(-c2cc(Cl)ccc2Cl)[nH][nH]1	TDP-43 yeast inh inconclusive, Abeta yeast res 18µM
C[C@H]1O[C@H](O[C@H]2[C@H](O[C@@H]3CC[C@@]4(C)C(CC[C@]5(C)C4CC=C4[C@@H]6CC(C)(C)CC[C@]6(C(=O)O[C@@H]6O[C@H](CO)[C@@H](O)[C@H](O)[C@H]6O)CC[C@]45C)C3(C)C)O[C@H](C(=O)O)[C@@H](O)[C@@H]2O)[C@@H](O)[C@@H](O)[C@@H]1O (stereo partly drawn)	FUS yeast rescue inconclusive
CN(CC(=O)Nc1cccc(F)c1)C(=O)c1ccc(-c2ccc(Cl)cc2)o1	TDP-43 yeast inh 22µM
C=C1C=C(C)n2ncc(C(=O)Nc3ccc(C)cn3)c2N1	none (no result: FUS yeast rescue, Mito fusion act, TDP-43 yeast inh, Abeta yeast res)
NC(=S)NN=C(c1ccccc1)c1ccccc1	TDP-43 yeast inh 13µM, Abeta yeast res inconclusive
CC(/C=C/c1ccccc1)=N\NC(N)=S	TDP-43 yeast inh 13µM
c1cc(SC2CCCCC2)cc(-c2nc3cnccn3c2NC2CCCCC2)c1	TDP-43 yeast inh 22µM (no result: Mito fusion act)
CC(=O)c1ccc(-c2cnc3c(NC=O)cc(-c4ccccc4Oc4ccccc4)cn23)cc1	FUS yeast rescue 25µM, TDP-43 yeast inh inconclusive (no result: Mito fusion act)
O=C1CC(N2CCN(c3ccccc3Cl)CC2)C(=O)N1c1cccc(F)c1 (stereo not drawn)	TDP-43 yeast inh 13µM
Cn1c(-c2ccccc2)c(CCO)c2ccccc21	TDP-43 yeast inh inconclusive
CCc1ccc(CNC(=O)CCCn2c(=O)c3cccn3c3cccnc32)cc1	Mito fusion act 11µM
Cc1ccc(C)c(C(=O)C[n+]2cccc(Br)c2)c1	none (no result: FUS yeast rescue, Mito fusion act, TDP-43 yeast inh, Abeta yeast res)
Cc1cccnc1Nc1nc(-c2ccc(O)cc2O)cs1	aSyn rescue inconclusive, TDP-43 yeast inh 22.4µM
Cn1c(/C=C/c2ccc(Br)cc2)c([N+](=O)[O-])c(=O)n(C)c1=O	TDP-43 yeast inh 20µM
Cn1ccc2c(-c3ccc(F)nc3)cc3c(c21)C1CCC3O1 (stereo not drawn)	TDP-43 yeast inh inconclusive (no result: Mito fusion act)
CCOC(=O)c1c(C)sc2c1N(C(=O)CCl)c1cc(Cl)ccc1S2	TDP-43 yeast inh 20µM (no result: FUS yeast rescue)
Cc1c(NC(=O)C(C)OC(=O)COc2ccc(C#N)cc2)c(=O)n(-c2ccccc2)n1C (stereo not drawn)	none
S=C(Nc1ccc(Br)cc1)OCCN1CCCC12CCC(c1ccccc1)CC2 (stereo not drawn)	none (no result: aSyn rescue, Mito fusion act, TDP-43 yeast inh, Abeta yeast res)
Cn1ccc2c(-c3ccc4[nH]ccc4c3)cc3c(c21)C1CCC3O1 (stereo not drawn)	TDP-43 yeast inh 16µM (no result: Mito fusion act)
COc1ccccc1Cn1c(CNS(=O)(=O)c2ccc(Cl)s2)nc2cccnc21	none (no result: aSyn rescue, Mito fusion act)
COc1ccc(C(=O)CCC(=O)Nc2cccnc2)cc1	none
COc1ccc(-c2cc(C(F)(F)F)n3ncc(-c4ccccc4)c3n2)cc1	none (no result: aSyn rescue, Mito fusion act)
COc1ccccc1NC(=O)c1nc(SCc2ccccc2F)ncc1Cl	none (no result: FUS yeast rescue, Mito fusion act, TDP-43 yeast inh, Abeta yeast res)
COc1ccc(/C(N)=N/OC(=O)C2CCCCC2)cc1OC	none
COc1cccc(Nc2nc(-c3ccccc3)c3cc(C)ccc3n2)c1	none (no result: aSyn rescue, Mito fusion act)
